Results filed as inconclusive are left out. A call without a number means that no potency is given here. A number with no mark means an inactive call. Calls of active or inactive are those of the source. Calls follow the shape of the full dose curve. Bridge positions count the residues as written; N and C are the ends. Square brackets hold non-standard residues; d marks the D form. Peptide text beside a SMILES is read from it. hArg = N=C(N)NCCCC[C@H](N)C(=O)O; Mpa = O=C(O)CCS
assay: Cytotoxicity counterscreen for inhibitors of SARS-CoV-2 cell entry (AID 1645845); conditions: cell viability (SARS-CoV-2 entry assay cells); series mostly up to 57.1 µM; activity change, negative = cytotoxicity: at the top concentration; also: nearly all actives have a fitted effect of over 50% in size
Source text: Assay Provider: Wei Zheng, Ph.D.
National Center for Advancing Translational Sciences, National Institute of Health, Rockville, MD.
SARS-CoV-2 spike protein, within the viral envelope, mediates viral attachment and infection of host cells. The SARS-CoV-2 spike protein specifically binds to the host receptor ACE2 (Angiotensin-converting enzyme 2). This interaction promotes endocytosis of the viral particle, additional events lead to viral-host cell membrane fusion and release of the viral contents, allowing viral replication.
While SARS-CoV-2 requires BSL-3 facilities for live virus work, pseudo-typed partices (PP) that incorporate SARS-CoV-2 spike proteins without replication elements could facilitate studies on viral entry mechanisms in a BSL-2 setting. This PP cell entry assay could also enable screening of small molecule compound libraries in BSL-2 setting to identify inhibitors of SARS-CoV-2 cell entry. To eliminate false positive compounds, ATP content cytotoxicity assay was screened in the same cell line.
SEQUENCE No. (e.g., 1, 2, 3, etc.); […] (e.g., Cells, Incubation, Reagent, etc.); VALUE and DESCRIPTION.
1. Cells. Seed 1500 HEK293-ACE2 cells (Expi293F with stable expression of human ACE2) in 2 uL/well media (DMEM, 10% FBS, 1x L-glutamine, 1x Pen/Strep, 1 ug/ml puromycin) in white 1536-well assay plates (Greiner #782073).
2. Incubation. Incubate at 37 C with 5% CO2 overnight (~16 h).
3. Compounds. Dispense 23 nL/well compounds in DMSO via pin transfer.
4. Incubation. Incubate for 1 h at 37C 5% CO2.
5. Reagent. Dispense 2 uL/well of media (DMEM, 10% FBS, 1x L-glutamine, 1x Pen/Strep, 1 ug/ml puromycin).
6. Incubation. Incubate at for 48h at 37C 5% CO2
7. Reagent. Dispense 4 uL/well of ATPLite 1step luminescence assay reagent (PerkinElmer #6016739).
8. Incubation. Incubate for 15 min at room temperature.
9. Detection. Read luminescence signal (Viewlux plate reader, PerkinElmer). Data was normalized with wells containing cells as 100%, and wells without cells (media only control) as 0%.
Potency is read from the fitted curve at half-maximal effect.

Row | Compound | outcome | activity change, negative = cytotoxicity [%] | Potency
1 | CC(Cc1ccccc1)NCCCCl (stereo not given) | inactive | – | –
2 | CC(C)[C@@H]1CC[C@@H](C)CC1=O | inactive | – | –
3 | O=C(O)CCC(=O)Nc1ccc(S(=O)(=O)Nc2nccs2)cc1 | inactive | – | –
4 | CC[C@H]1C[C@H]2[C@@H]3CCC4=CC(=O)CC[C@@H]4[C@H]3CC[C@]2(C)[C@H]1O | – | -0.377 | –
5 | Clc1ccc2c(c1)CCc1cccnc1C2=C1CCNCC1 | – | -5.66 | –
6 | Nc1ccc(S(=O)(=O)Nc2cnc3ccccc3n2)cc1 | inactive | – | –
7 | CN(C)CCCOc1nn(Cc2ccccc2)c2ccccc12 | inactive | – | –
8 | CCN(CC)C(=O)C1CN2CCc3cc(OC)c(OC)cc3C2CC1OC(C)=O (stereo not given) | – | 4.36 | –
9 | CC[N+](CC)(CC(=O)Nc1c(C)cccc1C)Cc1ccccc1 | – | – | inactive
10 | CC1(C)O[C@@H]2C[C@H]3[C@@H]4CCC5=CC(=O)CC[C@]5(C)[C@@]4(F)[C@@H](O)C[C@]3(C)[C@]2(C(=O)CCl)O1 | inactive | – | –
11 | CCC(CN)=C(c1ccccc1)c1ccccc1 | inactive | – | –
12 | COC(=O)C1=C(C)NC(COC(N)=O)=C(C(=O)OC(C)C)C1c1cccc(Cl)c1Cl (stereo not given) | – | -16.2 | –
13 | CCCCCCCCCCCCOCCOCCOCCOCCOCCOCCOCCOCCOCCO | – | – | 11.2 µM (active)
14 | CCCNC(C)(C)COC(=O)c1ccccc1 | inactive | – | –
15 | C[N+](C)(C)CCCCCCCCCC[N+](C)(C)C | inactive | – | –
16 | CCCCCCCCCCCCCCCC[N+](C)(C)Cc1ccccc1 | – | – | 22.4 µM (active)
17 | CCN(CC)CCOc1ccc(Cc2ccccc2)cc1 | inactive | – | –
18 | N#Cc1nn(-c2c(Cl)cc(C(F)(F)F)cc2Cl)c(N)c1S(=O)C(F)(F)F (stereo not given) | – | -26.6 | –
19 | C[C@]12CCC(=O)C=C1[C@@H]1C[C@@H]1[C@H]1[C@@H]3[C@@H]4C[C@@H]4[C@@]4(CCC(=O)O4)[C@@]3(C)CC[C@@H]12 | – | -16.9 | –
20 | NCCNC(=O)c1ccc(Cl)cn1 | inactive | – | –

Row | Compound | outcome | activity change, negative = cytotoxicity [%] | Potency
21 | CC1CC(=O)NN=C1c1ccc(NCC(C)(C)NCC(O)COc2cc(Cl)ccc2C#N)cc1 (stereo not given) | inactive | – | –
22 | CCN(CC)CC(=O)OCC(=O)[C@@]1(O)CC[C@H]2[C@@H]3CCC4=CC(=O)CC[C@]4(C)[C@H]3[C@@H](O)C[C@@]21C | – | -27.3 | –
23 | CCOC(=O)OCC/C(SC(=O)OCC)=C(\C)N(C=O)Cc1cnc(C)nc1N | – | -0.2 | –
24 | COc1ccc(CCN(C)CCCC(C#N)(c2cc(OC)c(OC)c(OC)c2)C(C)C)cc1OC (stereo not given) | inactive | – | –
25 | CC(C)[N+](C)(CCC(C(N)=O)(c1ccccc1)c1ccccc1)C(C)C | inactive | – | –
26 | C#CC1(O)CC[C@H]2[C@@H]3CCC4=CCCC[C@@H]4[C@H]3CC[C@@]21C (stereo not given in full) | – | -7.24 | –
27 | CC1(C)O[C@@H]2C[C@H]3[C@@H]4C[C@H](F)C5=CC(=O)CC[C@]5(C)[C@H]4[C@@H](O)C[C@]3(C)[C@]2(C(=O)CO)O1 | inactive | – | –
28 | CCOCC(O)COc1ccc(NC(=O)CC[S+](C)C)cc1 (stereo not given) | – | – | inactive
29 | CNC(=O)c1cnn(-c2nc(N)c3ncn([C@@H]4O[C@H](CO)[C@@H](O)[C@H]4O)c3n2)c1 | inactive | – | –
30 | C[C@H]1C[C@H]2[C@@H]3CCC4=CC(=O)C=C[C@]4(C)[C@@]3(Cl)[C@@H](O)C[C@]2(C)[C@@]1(O)C(=O)CO | inactive | – | –
31 | Cc1ccc2c(Cl)cc(Cl)c(O)c2n1 | – | 1.06 | –
32 | CC(C(=O)O)c1ccc(CC2CCCC2=O)cc1 (stereo not given) | – | -0.543 | –
33 | CCN(CC)C(=O)Nc1ccc(OCC(O)CNC(C)(C)C)c(C(C)=O)c1 (stereo not given) | – | 1.67 | –
34 | O=C(O)Cc1ccccc1 | inactive | – | –
35 | CC(O)Cn1cnc2c1c(=O)n(C)c(=O)n2C (stereo not given) | inactive | – | –
36 | C=C1c2cccc(O)c2C(O)=C2C(=O)[C@]3(O)C(O)=C(C(N)=O)C(=O)[C@@H](N(C)C)[C@@H]3[C@@H](O)[C@H]12 | – | 3.74 | –
37 | CCOc1c(N2CCOCC2)cnn(C)c1=O | – | 4.62 | –
38 | NC(=O)[C@@H]1CSSCCC(=O)N[C@@H](CCCCN=C(N)N)C(=O)NCC(=O)N[C@@H](CC(=O)O)C(=O)N[C@@H](Cc2c[nH]c3ccccc23)C(=O)N2CCC[C@H]2C(=O)N1 ([Mpa][hArg]GDWPC-NH2; disulfide 1-7) | inactive | – | –
39 | CCOC(=O)[C@H](CCc1ccccc1)N[C@@H](C)C(=O)N1C(=O)N(C)C[C@H]1C(=O)O | inactive | – | –
40 | CCCCCCc1ccc(O)cc1O | inactive | – | –

Source: PubChem BioAssay (NCATS)
